Assay results from PubChem BioAssay (EPA / NIEHS).
Activity calls are given as the source filed them. How the source made its calls: active means hit-call score of the fitted dose curve at least 0.9, where 1 is the maximum; inactive means score below 0.9.

What follows are compounds tested on Thyroid Hormone Responsive (THRSP), THRSP (gene 7069) (assay: LTEA_HepaRG_THRSP: Life Technologies and Expression Analysis (LTEA) Assay for Thyroid Hormone Responsive (THRSP) using HepaRG (AID 2283536)). Conditions: mRNA level, 48 h; actives raise or lower the signal.
Procedure: LTEA_HepaRG is a cell based, multiplexed-readout assay that uses HepaRG, a human liver cell line, with measurements taken at 48 hours after chemical dosing on a 96-well plate.LTEA_HepaRG_THRSP is one of 102 assay component(s) measured in the LTEA HepaRG cell culture assay. It is a marker of NR mediated metabolism.Data from the assay component LTEA_HepaRG_THRSP was analyzed into 1 endpoint. This assay endpoint, LTEA_HepaRG_THRSP, was analyzed with bidirectional fitting relative to DMSO as the negative control and baseline of activity. Using a type of inducible reporter, measures of mRNA induction for gain or loss-of-signal activity can be used to understand regulation of transcription factor activity. To generalize the intended target to other relatable targets, this assay endpoint is annotated to the growth factor intended target family, where the subfamily is NR mediated metabolism.
A total of 1060 chemcials from the ToxCast library were tested in eight-point concentration-response experiments. Cell culture and cytotoxicity assays were conducted at Thermo Fisher Scientific's Custom Services facility (Madison, WI). A single lot of human HepaRG cells (Thermo Fisher Scientific, Frederick, MD) was used for the cell culture experiments. 96-well format collagen type I coated plates of human HepaRG cells were prepared using established methods. Briefly, cryopreserved HepaRG cells were thawed, plated at a density of approximately 100,000 cells/well in HepaRG Thaw, Plate, and General Purpose media (HPRG770, Thermo Fisher Scientific), and incubated for 48 hours. 0.5% DMSO was selected as vehicle control to balance the requisite need of DMSO in HepaRG cultures to maintain differentiation (for example, baseline metabolism, proportions of hepatocytes vs. cholangiocytes), while enabling further hepatic receptor pathway activation (for example, PXR and CAR) in response to chemical exposure. 48 hours after plating, the culture medium was replaced with HepaRG Serum-Free Incudtion Media. Cells were exposed to each test chemical in duplicate and maintained in CO2 incubators for another 48 hours. Chemical plates were thawed to room temperature and 200x concentrations of treatment groups were prepared. 8-point conentration-reponse curves were made with the highest exposure at 100 uM, followed by half-log dilutions, all in 0.5% DMSO. Each test plate contained variouse controls, induction positive controls (1mM phenobarbital), cytotoxicity positive controls ([…] aflatoxin B1), vehicle controls (0.5% DMSO), and total lysis controls (0.5% DMSO). Cell morphology images were taken using an Essen IncuCyte FLR automated microscope, with six 96-well plates imaged in about 24 minutes. Images were captured and exported and JPEG files. Spent culture media was transfered to black-well plates for the LDH assay, and remaining media was sorted at -80 C for later use. Cells were treated with RLT buffer and frozen until shipped for gene expression analysis. Total RNA was isolated from the cell suspension in 75 uL of Buffer RLT (Qiagen, Germantown, MD 20874) by Quintiles/Expression Analysis (Durham, NC) using a custom isolation procedure. Total RNA from each plate well was transferred to a preamplification plate. Fluidigm's 96.96 Dynamic ArrayTM (Fluidigm, Amsterdam, the Netherlands) technology was used for gene expression analyses by quantitative reverse transcription polymerase chain reaction (qRT-PCR, performed by Quintiles/Expression Analysis, Durham, NC)89. Standard TaqManTM Assays (Applied Biosystems/ThermoFisher Scientific, Foster City, CA) were used to assess the expression of 93 genes selected based on their selectivity and sensitivity to important hepatic receptors known to be modulated by environmental chemicals; importance in human hepatocyte functionality; and hepatotoxicity. […]

Row | SMILES | outcome | AC50
1 | NC(=O)NN=Cc1ccc([N+](=O)[O-])o1 | inactive | –
2 | c1ccc(C(O[C@@H]2CCCN(CCc3ccc4c(c3)OCO4)C2)c2ccccc2)cc1 | inactive | –
3 | CCCOc1ccc(S(=O)(=O)N2CCN(CC)CC2)cc1-c1nc2c(CC)n(Cc3ccccn3)nc2c(=O)[nH]1 | – | 50 µM (active)
4 | CCc1cccc(CC)c1N | inactive | –
5 | O=C(O)c1ccc2c(c1)nc(C(=O)NC1CCN(C3CC3)CC1)n2Cc1cc(-c2ccc(Cl)s2)on1 | inactive | –
6 | Cn1cc[nH]c1=S | inactive | –
7 | NC(=O)N1c2ccccc2C=Cc2ccccc21 | inactive | –
8 | CC(C)CCCCCCOC(=O)C1CCCCC1C(=O)OCCCCCCC(C)C (stereo not given) | inactive | –
9 | COS(C)(=O)=O | inactive | –
10 | OC(Cn1cncn1)(Cn1cncn1)c1ccc(F)cc1F | inactive | –
11 | O=S(=O)(O)c1ccc(N=Nc2c(O)ccc3cc(S(=O)(=O)O)ccc23)cc1 | inactive | –
12 | OCCNCCO | inactive | –
13 | CCCCCCCCCCCCCCCCOS(=O)(=O)O | – | 41.1 µM (active)
14 | CCCCOC(=O)c1ccccc1 | inactive | –
15 | O=C(NO)C1(NS(=O)(=O)c2ccc(Oc3ccc(F)cc3)cc2)CCOCC1 | – | 78.1 µM (active)
16 | Nc1ccn([C@@H]2O[C@H](CO)[C@@H](O)[C@@H]2O)c(=O)n1 | inactive | –
17 | Cc1ccc(S(=O)(=O)NC(=O)NN2CCCCCC2)cc1 | inactive | –
18 | Cc1ncc([C@@H](CCCCCCc2ccc3c(n2)NCCC3)CC(=O)O)cn1 | inactive | –
19 | CC[C@H](C)C(=O)O[C@H]1C[C@H](O)C=C2C=C[C@H](C)[C@H](CC[C@@H](O)C[C@@H](O)CC(=O)O)[C@H]21 | – | 21.9 µM (active)
20 | CCCCCCCCCCCCCCO | inactive | –

Row | SMILES | outcome | AC50
21 | CCCCCCCCCC | inactive | –
22 | Cc1nccn1-c1ccc(Sc2cccc(C3(C(N)=O)CCOCC3)c2)cc1 | – | 10.8 µM (active)
23 | Cn1c(=O)c2[nH]cnc2n(C)c1=O | inactive | –
24 | O=S1(=O)CCCO1 | inactive | –
25 | CCCc1ccccc1 | inactive | –
26 | C[C@@H](Oc1ccc(CNC(=O)c2cccnc2Oc2ccc3c(c2)OCO3)c(F)c1)C(=O)O | inactive | –
27 | OC(CCl)CCl | inactive | –
28 | CCCCCOC(C)=O | inactive | –
29 | CCCCCCCCN(C)C | inactive | –
30 | O=C(O)c1cccc(C[C@@H]2COc3ccc(OCc4nc5cc(F)ccc5s4)cc3[C@@H]2O)c1 | – | 80.5 µM (active)
31 | NC(=O)N(O)[C@@H]1COc2cc(OCc3ccccc3)ccc21 | inactive | –
32 | O=C(O)c1cccc(C(=O)O)c1 | inactive | –
33 | CCCCCCCC1CCC(=O)O1 (stereo not given) | inactive | –
34 | C=CN1CCCC1=O | inactive | –
35 | NNC(=O)c1ccncc1 | inactive | –
36 | CCn1nc(C)c2c1C(=O)NCC(c1ccc(O)cc1)=N2 | inactive | –
37 | CC(C)CC(C)O (stereo not given) | inactive | –
38 | CC(C)C(=O)Nc1ccc([N+](=O)[O-])c(C(F)(F)F)c1 | – | 10.9 µM (active)
39 | CC(=O)c1ccccc1 | inactive | –
40 | CCOc1ccc2[nH]cc(C(=O)NCc3ccccc3)c(=O)c2n1 | inactive | –
